B2AR ag: beta2AR agonists driving receptor internalization, primary screen, cell-based, FAP fluorogen, flow cytometry. Beta-2 adrenergic receptor (Homo sapiens), P07550. Am2.2-beta2AR cells. response, % (no concentration beside the values). 0.43% of 340,000 active;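 active means response above a set limit, near 3 SD of response in nonfluorescent compounds, cut at about 42% in these data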
NOD2 RIPK2 PPI: NOD2-RIPK2 binding disruptors in cells, primary screen, fluorescence, CHO cells, BLA complementation; Receptor-interacting serine/threonine-protein kinase 2 (Homo sapiens), O43353; CCF4 ratio; inhibition, % at 4.98 µM; 0.38% of 360,000 active; AID 624267, 2012; in the data active means inhibition above about 21%;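 further: 0% = vehicle only and 100% = reference blocker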
Target sequence (O43353 whole entry, looked up): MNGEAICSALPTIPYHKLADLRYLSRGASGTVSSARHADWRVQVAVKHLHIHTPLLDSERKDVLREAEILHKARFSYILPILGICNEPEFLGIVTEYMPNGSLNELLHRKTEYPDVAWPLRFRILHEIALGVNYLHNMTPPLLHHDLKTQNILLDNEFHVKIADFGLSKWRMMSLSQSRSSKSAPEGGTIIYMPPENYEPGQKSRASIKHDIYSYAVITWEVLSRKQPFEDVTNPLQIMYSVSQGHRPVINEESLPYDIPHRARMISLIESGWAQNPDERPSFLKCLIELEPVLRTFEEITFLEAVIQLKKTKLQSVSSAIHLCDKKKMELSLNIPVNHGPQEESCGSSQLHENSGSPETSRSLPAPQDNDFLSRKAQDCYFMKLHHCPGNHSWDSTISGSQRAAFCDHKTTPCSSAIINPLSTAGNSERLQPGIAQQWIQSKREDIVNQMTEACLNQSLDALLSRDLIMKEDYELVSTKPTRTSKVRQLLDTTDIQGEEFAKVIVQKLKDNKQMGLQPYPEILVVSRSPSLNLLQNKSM
ABHD5 PLIN5 PPI: ABHD5-PLIN5 interaction inhibitors, primary screen, cell lysate, split luciferase complementation, luminescence | Perilipin-5 (Homo sapiens) + 1-acylglycerol-3-phosphate O-acyltransferase ABHD5 (Homo … | Split G. princeps luciferase complementation, 4 h | inhibition, % at 4 µM | 0.78% of 360,000 active;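 active means inhibition above the mean inhibition across every tested compound plus 3 SD, cut at about 22% in these data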;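 further: 0% = DMSO only wells and the 100% control is not disclosed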
TLR9-MyD88 block: inhibitors of TLR9-MyD88 association in cells, primary screen, cell-based, CHO, BLA complementation, fluorescence. CCF4 FRET ratio. inhibition, % at 4.98 µM. Toll-like receptor 9 (Homo sapiens) + Myeloid differentiation primary response protein …. 0.21% of 340,000 active;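 active means inhibition above the mean over all tested compounds plus 3 SD, cut at about 21% in these data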;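 further: 0% = DMSO only wells and 100% = clavulanate BLA inhibitor control wells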
Granule exo inh: LAMP-1 surface exposure blockers, TALL-104 cells – cell-based, flow cytometry, MLPCN library, primary screen; TALL-104 LAMP-1 surface exposure; cells stimulated with thapsigargin and PMA; inhibition, % at 10 µM; 0.66% of 360,000 active; AID 651702, 2012;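 active means inhibition above about 55%, limit read from the data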
TLR4 MyD88 comp: inhibitors of TLR4-MyD88 association in cells, primary screen, cell-based, HeLa CL3-4, BLA complementation, FRET ratio | Toll-like receptor 4 (Homo sapiens) + Myeloid differentiation primary response protein … | HeLa CL3-4 TLR4/MyD88 BLA complementation | inhibition, % at 8.4 µM | 0.18% of 200,000 active | AID 861, 2007; in the data active means inhibition above about 25%;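 further: 0% = vehicle and 100% = reference inhibitor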
ABHD5 PLIN5 conf: ABHD5-PLIN5 interaction inhibitors, confirmation, biochemical, luminescence | shares compounds with ABHD5 PLIN5 PPI | inhibition, % at 4 µM | 67% of 2,200 active | AID 651612, 2012; in the data active means inhibition above about 23%;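 further: 0% = DMSO vehicle wells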
HNF4 split-luc: HNF4 dimerization inhibitors, counter-screen for ABHD5-PLIN5 interaction inhibitor project, biochemical, split-luciferase complementation, luminescence. shares compounds with ABHD5 PLIN5 PPI. inhibition, % at 4 µM. 77% of 2,200 active. AID 651674, 2012;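 active means mean inhibition across replicate wells exceeding the computed hit threshold, cut at about 13% in these data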;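 further: light from luciferase halves that rejoin when HNF4 fusion proteins dimerize; 0% = DMSO only wells and the 100% control is not given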
Starred values were filed as active, the others as inactive; . = not tested or not shown. Only some compounds are listed: those with a hit (about 2% of all), similar ones and a draw of the others.

SMILES | B2AR ag | NOD2 RIPK2 PPI | ABHD5 PLIN5 PPI | TLR9-MyD88 block | Granule exo inh | TLR4 MyD88 comp | ABHD5 PLIN5 conf | HNF4 split-luc
Cc1cccc(NC(=S)NC2CCCC2)n1 | -8 | 4 | -12 | 5 | -4 | 5 | . | .
CC(C)Cn1cc(-c2cccc3nccn23)cn1 | . | 7 | 1 | . | 5 | . | . | .
CCOC(=O)c1c(CSC(=N)N)n(-c2ccccc2)c2cc(Br)c(OC(C)=O)cc12 | 20 | 16 | 32* | -5 | 81* | . | 29* | 30*
CCc1nc2ccc(C(=O)N3CCN(C(=O)c4ccco4)CC3)cn2c1N(CC)Cc1cccc(Br)c1 | . | 9 | 8 | . | 7 | . | . | .
CCN(c1ccccc1)S(=O)(=O)c1ccc(OC)c(NC(=O)Cc2ccc(F)cc2)c1 | -4 | -19 | -4 | -4 | -16 | . | . | .
CC1(C(=O)NCCc2ccccc2)Cc2c(-c3ccccc3)ccnc2O1 (configuration not stated) | . | -5 | -4 | . | -1 | . | . | .
C=C1C(=O)[C@]23C[C@H]1CCC2[C@]1(C)C(=O)CC[C@@](C)(C(=O)O)C1C[C@@H]3O (some centres not stated) | . | 2 | 46* | . | 26 | . | 41* | 100*
Cc1ccc(CNC(=O)CCc2nnc(Cc3ccc(-c4ccccc4)cc3)o2)o1 | -16 | -6 | 28* | 0 | -1 | 2 | 10 | 5
O=C(Nc1ccc(C(=O)N2CCN(c3ccncc3)CC2)cc1)c1ccc(Br)o1 | . | -8 | 2 | . | -3 | . | . | .
Cn1c(=O)c(Nc2ccc(O)cc2)c2c3c(cccc31)C(=O)c1ccccc1-2 | 10 | -3 | 25* | -8 | 39 | -11 | 22* | 20*
CC(C)CC(NC(=O)OCc1ccccc1)C(=O)NC(Cc1ccccc1)C(=O)CCl (configuration not stated) | 3 | -4 | 24* | -11 | 50 | . | 88* | 88*
COc1cccc(NC(=O)CSc2c3c(nc4ccccc24)CCCC3)c1 | 12 | 3 | 34* | 2 | 8 | 1 | 39* | 46*
C=CCn1c(=S)[nH]c2scc(-c3ccc(C)o3)c2c1=O | 11 | -7 | 32* | -3 | 16 | -12 | 22 | 66*
C#CCOCCOCCOCCNc1nc(N2CCN(C(=O)CCCCCCCCCCNC(=O)[C@@H](CCSC)n3cc(CCO)nn3)CC2)nc(N2CCN(C(=O)CCCCCCCCCCNC(=O)[C@H](CCSC)n3cc(CCO)nn3)CC2)n1 | 7 | 4 | 44* | -11 | 0 | . | 9 | -20
CN1CCN(C2=Cc3ccccc3Sc3cc(F)ccc32)CC1 | -3 | -10 | 23* | 4 | 8 | 0 | 15 | 11
CCOC(=O)c1c(N)n(-c2ccc(N)cc2)c2nc3ccccc3nc12 | -20 | -5 | 7 | 2 | -2 | -21 | . | .
CCCNC(=O)N1CCC(Cc2ccccc2)CC1 | -10 | 4 | 8 | 2 | 1 | . | . | .
CC1(C(=O)NCc2ccccc2)CN(S(C)(=O)=O)CC(=O)N1CCCN1CCOCC1 (configuration not stated) | . | -9 | -4 | . | 20 | . | . | .
O=C(/C=C/c1c(F)cccc1Cl)c1ccc(O)cc1 | 12 | -5 | 39* | 2 | 3 | . | 46* | 48*
COCCN1C(=O)CSCC1(C)C(=O)NC(C)C (configuration not stated) | . | -15 | -1 | . | -4 | . | . | .
COC(=O)c1cc(=O)n(Cc2ccco2)c(=Nc2ccc(F)cc2)s1 | 15 | 1 | 31* | -6 | -2 | -4 | 65* | 44*
O=c1c2c([N+](=O)[O-])cc([N+](=O)[O-])cc2nc2ccccn12 | 18 | -4 | 0 | -2 | 3 | . | . | .
C#CCOCCOCCOCCNc1nc(N2CCN(C(=O)CCCCCCCCCCNC(=O)Cn3cc(C[C@@H](C)O)nn3)CC2)nc(N2CCN(C(=O)CCCCCCCCCCNC(=O)[C@H](CCCCN)n3cc(CCCC(=O)O)nn3)CC2)n1 | 15 | -9 | 36* | -2 | 2 | . | 0 | 14*
Cc1[nH]c(=O)[nH]c(=O)c1S(=O)(=O)N1CCCCC1 | 12 | 4 | 29* | -4 | -14 | . | -2 | 16*
CC(=O)OCC1=C(C(=O)O)N2C(=O)C(NC(=O)CCn3nc(C(F)(F)F)c(Br)c3C3CC3)C2SC1 (configuration not stated) | -4 | -17 | 47* | -11 | 0 | 8 | 42* | 8
SMILES | B2AR ag | NOD2 RIPK2 PPI | ABHD5 PLIN5 PPI | TLR9-MyD88 block | Granule exo inh | TLR4 MyD88 comp | ABHD5 PLIN5 conf | HNF4 split-luc
CNC(=O)C[C@H]1C(=O)N(CCc2ccccc2)C[C@@H]1Cc1ccccc1 | . | -10 | -7 | -5 | 10 | . | . | .
CS(=O)(=O)c1ccc(C(=O)NCCN2C(=O)S/C(=C\c3cccnc3)C2=O)cc1[N+](=O)[O-] | -3 | 2 | 56* | 15 | -1 | -4 | 67* | 44*
CC(C)Cc1ccc(CN2CCCC(NC(=O)CCN3CCCCC3=O)C2)cc1 (configuration not stated) | -8 | -5 | -8 | -10 | 6 | . | . | .
N#Cc1ccc(/C=C/C(=O)c2cccnc2)cc1 | 1 | -4 | 82* | 11 | 0 | 13 | 92* | 96*
CCOC(=O)C1CCN(C(c2ccccn2)c2c(C)[nH]c3ccccc23)CC1 (configuration not stated) | 12 | -8 | 1 | 2 | 55 | 11 | . | .
COC1CCCN(Cc2cn(C)nc2-c2ccc(Oc3ccccc3)cc2)C1 (configuration not stated) | 1 | -3 | 8 | -16 | 0 | -9 | . | .
CC(C)/C=C1\CC/C(=C\c2cccnc2)C1=O | 5 | 0 | 39* | 4 | 3 | 14 | 75* | 58*
C=CCn1c(SCC(=O)NC2CCCC2)nc2scc(-c3ccco3)c2c1=O | -8 | -1 | 43* | -2 | 0 | 16 | 36* | 86*
COc1ccc(NC(=O)c2cc(C3CCCCN3S(=O)(=O)c3c(C)noc3C)on2)c(C)c1 (configuration not stated) | . | -1 | -1 | . | 4 | . | . | .
CC1(C(=O)Nc2ccc3c(c2)OCCO3)CN(S(C)(=O)=O)CC(=O)N1Cc1cccs1 (configuration not stated) | . | -9 | 13 | . | -9 | . | . | .
CCC(C)(C)n1nnnc1CN(Cc1ccc(Cl)cc1)Cc1ccco1 | 6 | -18 | 4 | 1 | 46 | -9 | . | .
Cc1ccc(-c2nc3ccccc3nc2-c2ccccc2)cc1 | -7 | -1 | -5 | -2 | 1 | . | . | .
CC(=O)Nc1ccc(C(=O)/C=C/c2ccco2)cc1 | 3 | -29 | 29* | 7 | 5 | -1 | 52* | 57*
COc1ccccc1N=CC=C1OC(C)(C)C(C)(C)O1 | 0 | 3 | 37* | 7 | 0 | 2 | -5 | 10
Cc1ccc(NC(=O)CSc2nnc(N)s2)cc1S(=O)(=O)N1CCOCC1 | -2 | -15 | -5 | -7 | 4 | . | . | .
COc1ccccc1Nc1nn2c(=O)c3ccc(C(=O)N4CCCCC4)cc3nc2s1 | 12 | -4 | -9 | -22 | 9 | . | . | .
